Screens (PubChem BioAssay)
Sampled rows, rich in hits. Any-hit rate of the full collection: about 9.3%.
ELG1 genotoxic – inducers of genotoxicity in HEK293T ELG1-luciferase cells; AID 504466; 330,000 tested, 1.3% active; HEK293T ELG1-luciferase reporter, luminescence, 16 h; Potency, µM (titrated, usually from 46 µM), without a hit: at the highest dose activity change, positive = activation, hits mostly activators; further: % of control where 0% means no effect; nearly all actives have a fitted effect of over 60% in size
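Genotoxicity was scored as increased ELG1-luciferase reporter signal, measured by ONE-Glo luminescence (30 min, room temperature). Compound or vehicle exposure of the HEK293T reporter cells lasted 16 hr at 37°C.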
Rab9 prom act – Rab9 promoter activation; Potency, µM (titrated, usually from 9.22 µM), for inactives: top-dose activation, negative = inhibition, actives largely listed as activators; Huh7 Rab9 promoter-luciferase reporter, luminescence, 24 h; 320,000 tested, 2.8% active; further: % of control where 0% means no effect; nearly all actives have a fitted effect of over 60% in size
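Measured in stably transfected Huh7 cells bearing a Rab9 promoter–luciferase construct: 24 h compound treatment at 37 °C, followed by luminescence detection.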
NPC1 prom act – activates the NPC1 promoter; Huh7 NPC1 promoter luciferase reporter, 24 h; Potency, µM (top dose mostly 9.22 µM), without a hit: at the highest dose activation, usual class: activators; 320,000 tested, 2.4% active; AID 485313; further: % of control where 0% means no effect; nearly all actives have a fitted effect of over 60% in size
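Stable NPC1-promoter luciferase Huh7 line; cpd (DMSO) 24 h, 37 °C, 5% CO2; Amplite luciferase reagent 10 min RT; luminescence readout. qHTS format.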
ELG1 DNA repair – ELG1-dependent DNA repair inhibition; HEK293T ELG1-luciferase reporter, luminescence, 16 h; DNA damage induced by 5-fluorouridine; AID 504467; 330,000 tested, 2.3% active; Potency, µM (doses to about 46.1 µM), for inactives: at the top dose activity change, negative = inhibition, most hits filed as inhibitors; further: on the % scale 0 is the no-effect control and ±100 the full control effect; nearly all actives have a fitted effect of over 55% in size
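Overnight (16 hr) co-exposure of 2,000 cells/well to 5-fluorouridine and compound at 37 °C preceded detection. Luciferase was quantified via ONE-Glo luminescence; loss of signal denotes inhibition.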
FLuc counter – counter-screen for miR-21 project: firefly luciferase inhibitors or activators | purified FLuc, Km substrates, luminescence inhibition | Potency, µM (series often up to 57.5 µM), without a hit: at the top dose activity change, negative = inhibition, most hits filed as inhibitors | 360,000 tested, 6.9% active | AID 588342;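 further: plate controls were vehicle for no effect and reference inhibitor for full effect; nearly all actives have a fitted effect of over 55% in size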
Target sequence (P08659 whole entry, looked up): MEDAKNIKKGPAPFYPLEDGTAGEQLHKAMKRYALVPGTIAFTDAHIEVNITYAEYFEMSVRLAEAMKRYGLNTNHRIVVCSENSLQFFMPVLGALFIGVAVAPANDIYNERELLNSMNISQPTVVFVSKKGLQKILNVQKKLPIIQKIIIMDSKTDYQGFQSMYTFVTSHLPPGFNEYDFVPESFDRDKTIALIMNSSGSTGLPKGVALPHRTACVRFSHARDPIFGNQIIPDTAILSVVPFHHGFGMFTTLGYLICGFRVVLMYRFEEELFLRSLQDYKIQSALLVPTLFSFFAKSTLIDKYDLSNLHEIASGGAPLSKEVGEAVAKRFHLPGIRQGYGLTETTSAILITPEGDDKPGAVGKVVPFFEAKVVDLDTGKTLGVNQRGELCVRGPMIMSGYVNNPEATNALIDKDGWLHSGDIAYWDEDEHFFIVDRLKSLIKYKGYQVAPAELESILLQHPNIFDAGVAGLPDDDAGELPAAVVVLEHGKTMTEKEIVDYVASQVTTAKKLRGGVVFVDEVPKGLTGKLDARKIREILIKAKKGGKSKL
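Purified P. pyralis luciferase, 10 nM final, with Km-level 10 uM D-luciferin and 10 uM ATP in 50 mM Tris acetate pH 7.5, 10 mM Mg acetate, 0.01% Tween-20, 0.05% BSA; 6-point qHTS titration about 60 µM downward; luminescence read.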
SMN2 splice up – SMN2 splice variant enhancement; 210,000 tested, 2.8% active; HEK293 SMN2-luciferase splicing reporter, luminescence, 30-36 h; AID 1458; Potency, µM (titrated, usually from 46.1 µM), for inactives: at the top dose activity change, positive = activation, hits mostly activators; further: % of control where 0% means no effect; nearly all actives have a fitted effect of over 55% in size
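qHTS luciferase splicing reporter: luminescence rises when SMN2 exon 7 is included in transfected HEK293 cells. Compound exposure lasted 30-36 h at 37C, with 4.5 mM final sodium butyrate as control, followed by a ONE-Glo read.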
* marks the source's active call; other numbers are inactive results; ? = inconclusive; · = no result shown; [ ] = remark or other dose. The call rests on the fitted dose curve; in most records, active means well fitted curve in the direction sought with a large enough effect; inconclusive means small, poorly fitted or top-dose-only effect, or another doubt; inactive means no such curve, though single readings can be large; an effect the other way counts as inactive or inconclusive. Potency means the concentration at half of the fitted maximal effect.

SMILES	ELG1 genotoxic	Rab9 prom act	NPC1 prom act	ELG1 DNA repair	FLuc counter	SMN2 splice up
COc1ccc(CCNC(=O)c2coc(=O)c(Br)c2)cc1	18µM*	9%	9%	?	0%	·
Cc1ccc(-n2nc3ccc(NC(=O)c4oc5ccc(C)cc5c4C)cc3n2)cc1	·	·	·	·	-14%	14%
Cc1ccc(N(CC(=O)Nc2ccc(C)c(Cl)c2)S(=O)(=O)c2cccs2)cc1	·	·	·	·	3%	-14%
COc1ccc(/C(C)=N\n2cnnc2)cc1	0%	-1%	0%	1%	1%[2.3 µM]	9%
O=C(OCc1cccc([N+](=O)[O-])c1)c1cccnc1	4%	-2%	-1%	17%	-10%	17%
CN(C)S(=O)(=O)c1ccc(C(=O)NC(=O)CSc2nnnn2C)cc1	1%	·	·	4%	·	·
CSc1ccc(NC(=O)N2CC=C(n3c(=O)[nH]c4ccccc43)CC2)cc1	-10%	-5%	-7%	23µM*	?	-44%
O=C1c2ccccc2C(=O)N1CCc1nc(-c2ccc(Cl)cc2)no1	0%	5%	0%	0%	-3%	-21%
O=C(NNS(=O)(=O)c1ccc(Cl)cc1)c1cnn(-c2ccccc2)c1-n1cccc1	0%	0%	0%	1%	8%	-14%
Cc1ccccc1NC(=S)c1ccc2ccccc2n1	?	-2%	23%	?	13µM*	·
Cc1ccc(OCC(=O)Nc2cccc(-c3nc4ccccc4s3)c2)cc1	·	·	·	·	9.5µM*	·
COc1ccc(OCc2cc(C(=O)NCCCc3ccccc3)no2)c(Cl)c1	-9%	5%	-20%	-11%	?	·
CCCn1c(C)cs/c1=N\C(=S)Nc1ccccc1	2%	3%	9%	4%	3%	1%
CN(C(=O)CC1C(=O)NCCN1Cc1c(F)cccc1Cl)C1CCOCC1 (centres undefined)	4%	?	-1%	11%	3%	·
CC(=O)Nc1ccc(-c2nnc(SCC(=O)Nc3ccc4c(c3)oc3ccccc34)n2C)cc1	1%	?	?	?	1.2µM*	-4%
Cc1cc(C)cc(C(=O)NCC(=O)NCCc2c[nH]c3ccccc23)c1	3%	8%	7%	6%	0%	·
Nc1c(S(=O)(=O)O)cc(NC(=O)c2ccccc2)c2c1C(=O)c1ccccc1C2=O	-1%	-1%	0%	-28%	?	·
COc1ccc(OC)c(S(=O)(=O)N2CCC(C(=O)Nc3cccc(C)c3)CC2)c1	-8%	0%	-2%	21µM*	-1%	-6%
CCn1nc(C)c(/C=N/NC(=O)c2ccoc2C)c1C	?	?	1.6µM*	?	12µM*	?
COc1ccccc1N1CCN(C(=O)c2ccc3[nH]c4c(c3c2)CC(C)CC4)CC1 (centres undefined)	-8%	1%	-3%	?	19µM*	6%
Cc1cccc(CNC(=O)c2ccc3nc(Cc4ccccc4F)oc3c2)n1	?	3.5µM*	3.5µM*	?	27µM*	·
C=CCn1c(=O)c(C(=O)NCCN(CC)CC)c(O)c2ccccc21	0%	2%	-4%	-5%	6%	-4%
O=C(c1cccc(S(=O)(=O)N2CCCCCC2)c1)N1CCN(c2ccccc2F)CC1	-15%	0%	-2%	?	-3%	·
O=C(Oc1cccc(Nc2ncnc3ccccc23)c1)c1ccccc1Cl	?	-8%	-6%	?	17µM*	-42%
COc1c2ccoc2c(OC(C)=O)c2oc(C)cc(=O)c12	-24%	5%	-3%	-1%	-2%	·
SMILES	ELG1 genotoxic	Rab9 prom act	NPC1 prom act	ELG1 DNA repair	FLuc counter	SMN2 splice up
CCC(C)NC(=O)c1cc(-c2ccc(OC)cc2)on1 (centres undefined)	?	3.2µM*	2.8µM*	?	6µM*	10µM*
COc1cc(-c2nc3sc(C)c(C)c3c(=O)o2)cc(OC)c1OC	-3%	-2%	4%	4%	0%	·
OC(CN1CCOCC1)CN(c1ccccc1)c1ccccc1 (centres undefined)	-2%	2%	-1%	-3%	2%	-12%
CC/C(C)=N/Nc1nc(-c2cc3cccc(OC)c3oc2=O)cs1	?	1.8µM*	2.2µM*	?	8.5µM*	·
Cc1ccc(-c2cn(-c3cccc(Cl)c3)c(S(=O)(=O)CC(=O)Nc3ccccc3F)n2)cc1	·	·	·	·	?	13µM*
O=C(Nc1ccccc1Cl)c1cccc(COc2cc(Cl)ccc2Cl)c1	?	4µM*	2.2µM*	?	?	6.3µM*
CCc1nnc(NC(=O)CCC(=O)N2CCN(CCOc3ccc(C)cc3)CC2)s1	-15%	-6%	-5%	23µM*	0%	-44%
COc1cccc(NC(=O)CCN2CCN(c3ccccc3F)CC2)c1	-5%	-5%	-1%	-1%	4%	15%
Cc1ccc(-n2nc(C(=O)O)c3ccccc3c2=O)cc1C	-18%	-2%	-1%	?	-17%	-14%
CCOc1ccc(C2NC(=O)C(C#N)=C(S)N2c2cccc(C)c2)cc1OC (centres undefined)	0%	-3%	0%	-13%	-20%	·
CC1CCC/C(=C(\C#N)c2nc(-c3cc4ccccc4oc3=O)cs2)C1 (centres undefined)	?	1.8µM*	2.5µM*	?	1.7µM*	-12%
Cc1c(NC(=O)c2ccc(C(C)(C)C)cc2)cccc1[N+](=O)[O-]	10%	?	?	-4%	13µM*	16µM*
CS(=O)(=O)c1ccc(Cl)c(NC(=O)CN2CCCC2c2ccc3c(c2)OCCCO3)c1 (centres undefined)	-4%	-4%	-1%	?	4%	·
CCCCOC(=O)c1ccc(NC(=O)C2CCCO2)cc1 (centres undefined)	15%	?	28%	?	?	8%
COCCOC(=O)c1c(NC(=O)CN2c3ccccc3CC2C)sc(C(N)=O)c1C (centres undefined)	-6%	-1%	-3%	9.2µM*	-2%	6%
C/C(=N\NC(=O)c1ccccc1)c1ccc2c(c1)OCO2	18µM*	2.8µM*	?	?	15µM*	27%
O=C(NCCO)c1ccc2nc(-c3ccco3)c(-c3ccco3)nc2c1	-9%	18%	1%	-22%	15µM*	2%
Cc1ccc2nsnc2c1S(=O)(=O)N(Cc1ccco1)Cc1cc2cccc(C)c2[nH]c1=O	-6%	1%	-3%	?	5%	-6%
COc1cccc(C(=O)NOCc2ccccc2)c1OC	?	?	?	?	27µM*	·
Cc1occc1C(=O)N/N=C/c1sc(N2CCOCC2)nc1-c1ccccc1	-15%	1%	1%	?	-2%	-28%
Cc1nn(CC(=O)c2cccc(Cl)c2)c(C)c1[N+](=O)[O-]	4%	-2%	-3%	23%	-17%	20%
